The list is not random: actives were taken first. Their share in the collection is about 19%.
HT1080NT lethal: qHTS for induction of synthetic lethality in tumor cells producing 2HG: qHTS for the HT-1080-NT fibrosarcoma cell line; actives 1.6% (n = 360,000); HT-1080-NT fibrosarcoma viability, CellTiter-Glo ATP luminescence, 48 h; AID 686970, 2013; Potency, µM (top dose mostly 46.1 µM), usual class: cytotoxic;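 note: NT is the 2HG producing partner of a matched IDH1 knockdown line; nearly all actives have a fitted effect of over 55% in size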
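Read-out is CellTiter-Glo luminescence after 10 minutes at room temperature, following 48 hours' compound treatment of HT-1080-NT cells (750 cells/well, RPMI, 5% FBS, 37 degrees C).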
DT40 TDP1 CPT: qHTS for Inhibitors of human tyrosyl-DNA phosphodiesterase 1 (TDP1): qHTS in cells in presence of CPT; chicken DT40 Tdp1-/-;hTDP1 cells + 20 nM CPT, ATP luminescence, 48 h; Potency, µM (highest dose often 46.2 µM), actives largely listed as inhibitors; actives 12% (n = 420,000); AID 686979, 2013; note: nearly all actives have a fitted effect of over 55% in size
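Chicken DT40 Tdp1-/- cells stably complemented with human TDP1 were seeded at 400 cells/well in medium containing 20 nM camptothecin, exposed to pin-transferred compounds, and grown at 37 °C for at least 48 hr. Viability was read as ATP luminescence.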
HT1080 IDH1KD tx: qHTS for induction of synthetic lethality in tumor cells producing 2HG: qHTS for the HT-1080-IDH1KD cell line | HT-1080 IDH1 knockdown viability, ATP luminescence, 48 h | actives 2% (n = 360,000) | AID 686971, 2013 | Potency, µM (highest dose often 46.1 µM), usual class: cytotoxic
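Knockdown cells (IDH1KD HT-1080) received compounds 2 h after plating at 750 cells/well and were kept 48 h at 37 °C in 5% FBS RPMI. A CellTiter-Glo luminescence read gave % activity for curve fitting.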
KB-V1 MDR tox: qHTS assay for MDR1-selective chemotherapeutics: Primary screen using the drug-selected MDR subline cells KB-V1. AID 1347076, 2019. actives 3.4% (n = 400,000). Potency, µM (doses to about 46.1 µM), hits mostly cytotoxic. KB-V1 MDR cells viability, CellTiter-Glo, 72 h; note: nearly all actives have a fitted effect of over 60% in size
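Cytotoxicity toward P-gp-expressing KB-V1 cells was determined as loss of CellTiter-Glo luminescence after 72 h at 37 degrees C. Compounds were tested in quantitative HTS format across a concentration range, with curves fitted to normalized data.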
TDP1 cell noCPT: qHTS for Inhibitors of human tyrosyl-DNA phosphodiesterase 1 (TDP1): qHTS in cells in absence of CPT. DT40 Tdp1-/- hTDP1 cells, no CPT, ATP luminescence, 48 h. Potency, µM (titrated, usually from 46.2 µM), most hits filed as inhibitors. actives 15% (n = 420,000). AID 686978, 2013; note: nearly all actives have a fitted effect of over 55% in size
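Growth kinetics read by CellTiter-Glo luminescence after ≥48 hr at 37 °C. Cells: DT40 Tdp1-/- stably carrying human TDP1, 400 per well, compound exposure in the absence of CPT (DMSO vehicle).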
KB-3-1 cytotox: qHTS assay for MDR1-selective chemotherapeutics: Primary screen using the parental adenocarcinoma cell KB-3-1 | KB-3-1 viability, CellTiter-Glo ATP luminescence, 72 h | Potency, µM (titrated, usually from 46.1 µM), most hits filed as cytotoxic | actives 1.4% (n = 400,000); note: nearly all actives have a fitted effect of over 60% in size
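Parental KB-3-1 viability, qHTS format: 72 h compound exposure, 37 °C; CellTiter-Glo; media-only wells and DMSO plates as controls; concentration-effect fits on corrected data.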
Each line names hits and unclear results; the compound was inactive in the other large screens. Calls come from the whole dose curve; as a rule, active = well fitted curve in the direction sought with a large enough effect; inconclusive = small, poorly fitted or top-dose-only effect, or another doubt; inactive = no such curve, though single readings can be large; an effect the other way counts as inactive or inconclusive.

CC(C)(C)c1ccc(OCc2ccc(C(=O)N/N=C/c3ccc([N+](=O)[O-])cc3)o2)cc1	DT40 TDP1 CPT 18.4µM, HT1080 IDH1KD tx inconclusive, TDP1 cell noCPT 20.6µM
Cc1ccc(S(=O)(=O)N(C)C[C@@H]2Oc3ncc(C#CCC(C)C)cc3C(=O)N([C@H](C)CO)C[C@H]2C)cc1	DT40 TDP1 CPT inconclusive, HT1080 IDH1KD tx inconclusive, KB-V1 MDR tox inconclusive, TDP1 cell noCPT 16µM
COc1ccc(C)c2sc(NC(=O)c3ccc(S(=O)(=O)N(C)C)cc3)nc12	none (no result: HT1080NT lethal, HT1080 IDH1KD tx)
CC(C)C[C@@H](CN1CCC[C@@H]1CN1C(=O)C(=O)NC[C@@H]1Cc1ccc(O)cc1)N1C[C@H](Cc2ccc(O)cc2)N(CC2CCCCCC2)C(=O)C1=O	none
C=C1c2ccccc2O[C@H](C(=O)OCC)[C@H]1OC	none
CC(=O)c1ccc(N2C(=O)N(CC(=O)c3ccc(C)cc3)c3ccccc3S2(=O)=O)cc1	DT40 TDP1 CPT inconclusive, TDP1 cell noCPT 23µM (no result: HT1080NT lethal, HT1080 IDH1KD tx)
O=C(Nc1ccc(Oc2ccccc2)nc1)[C@H]1O[C@@H](n2ccc(=O)[nH]c2=O)[C@H](O)[C@@H]1O	none
C[C@H](CO)N1C[C@H](C)[C@H](CN(C)C(=O)Cc2cccnc2)Oc2ncc(Br)cc2C1=O	none
COc1ccc(NC(=O)c2nnn(Cc3nc(-c4cc(Br)ccc4OC)oc3C)c2C)cc1	KB-V1 MDR tox inconclusive, TDP1 cell noCPT 18µM (no result: HT1080NT lethal, HT1080 IDH1KD tx)
O=C(O)c1ccc(N/N=C/C(Br)=C/c2ccccc2)cc1	DT40 TDP1 CPT 5.8µM, HT1080 IDH1KD tx inconclusive, TDP1 cell noCPT 7.3µM
COc1cc(/C=C(\C#N)c2nc3ccccc3[nH]2)ccc1Oc1ccc([N+](=O)[O-])cn1	HT1080NT lethal inconclusive, DT40 TDP1 CPT 11.6µM, HT1080 IDH1KD tx inconclusive, TDP1 cell noCPT 20.6µM
CCOc1ccc(-c2c(=O)n(OCc3ccccn3)c3ccccc3[n+]2[O-])cc1	DT40 TDP1 CPT 21µM, TDP1 cell noCPT 12µM
COc1ccc(OC)c2[nH]c(=O)c(CCNC(=O)c3ccc(S(=O)(=O)N4CCCCC4)cc3)cc12	DT40 TDP1 CPT inconclusive, KB-V1 MDR tox 8.2µM, TDP1 cell noCPT inconclusive
CCN(CC)C(=O)C1CCC(CNS(=O)(=O)c2cccc3cccnc23)CC1 (configuration not stated)	none
CN(C)S(=O)(=O)c1cccc(NC(=O)CCCc2nc3ccccc3c(=O)[nH]2)c1	KB-3-1 cytotox inconclusive
COc1ccc(NC(=O)Nc2cccc3c2O[C@H](CN(C)S(=O)(=O)c2c(C)noc2C)[C@@H](C)CN([C@H](C)CO)C3=O)cc1	none
CCN1C(=O)C(=O)N(CC(=O)Nc2ccccc2Oc2ccccc2)C1=O	none
c1ccc(NC2=NCCN2CCC2CCCC2)cc1	DT40 TDP1 CPT inconclusive
CC(C)(C)OC(=O)N1CCC(C(=O)Nc2ccc(C(=O)NCCc3ccccc3)cc2)CC1	DT40 TDP1 CPT inconclusive, TDP1 cell noCPT 10.3µM

Screens as filed in PubChem BioAssay.
